# HT1080NT lethal – kills 2HG-producing HT-1080-NT fibrosarcoma cells; HT-1080-NT fibrosarcoma viability, CellTiter-Glo ATP luminescence, 48 h; Potency, µM (top dose mostly 46.1 µM), for inactives: top-dose activity, negative = less viability, hits mostly cytotoxic; actives 1.6% (n = 360,000); AID 686970;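 note: NT is the 2HG producing partner of a matched IDH1 knockdown line; potency is the fitted concentration of half-maximal effect; 0% = DMSO-treated cells and -100% = media-only wells without cells; nearly all actives have a fitted effect of over 55% in size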
#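 Fibrosarcoma NT cells, 750 per well in 5% FBS RPMI, were exposed to compound for 48 hours. Viability: CellTiter-Glo luminescence.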
# HT1080 IDH1KD tx – kills HT-1080 cells with IDH1 knockdown | HT-1080 IDH1 knockdown viability, ATP luminescence, 48 h | Potency, µM (doses to about 46.1 µM), without a hit: at the top dose activity, negative = toxicity, most hits filed as cytotoxic | actives 2% (n = 360,000) | AID 686971;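 note: potency is the fitted concentration of half-maximal effect; 0% = DMSO wells and -100% = cell-free medium wells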
#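 Viability of IDH1-knockdown HT-1080 fibrosarcoma cells was assessed by CellTiter-Glo after 48 h at 37 °C with titrated compound; concentration-effect curves were classified by fit quality and response size.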
# TDP1 cell noCPT – qHTS for Inhibitors of human tyrosyl-DNA phosphodiesterase 1 (TDP1): qHTS in cells in absence of CPT; DT40 Tdp1-/- hTDP1 cells, no CPT, ATP luminescence, 48 h; Potency, µM (series often up to 46.2 µM), for the others: at the top dose activity change, negative = growth inhibition, actives largely listed as inhibitors; actives 15% (n = 420,000); AID 686978, 2013; note: potency is the fitted concentration of half-maximal effect; nearly all actives have a fitted effect of over 55% in size
#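 Cells were dispensed at 400 per well, compounds added by pin tool, plates incubated ≥48 hr at 37 °C, then CellTiter-Glo added for 30 min at room temperature before luminescence reading. Line: DT40 Tdp1-/- complemented with hTDP1; camptothecin omitted.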
# DT40 TDP1 CPT – growth inhibition of DT40 Tdp1-/-;hTDP1 cells with camptothecin (screen for TDP1 inhibitors). Potency, µM (series often up to 46.2 µM), for inactives: top-dose activity change, negative = growth inhibition, actives largely listed as inhibitors. chicken DT40 Tdp1-/-;hTDP1 cells + 20 nM CPT, ATP luminescence, 48 h. AID 686979. actives 12% (n = 420,000); note: potency is the fitted concentration of half-maximal effect; nearly all actives have a fitted effect of over 55% in size
#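 Chicken DT40 Tdp1-/- cells stably complemented with human TDP1 were seeded at 400 cells/well in medium containing 20 nM camptothecin, exposed to pin-transferred compounds, and grown at 37 °C for at least 48 hr. Viability was read as ATP luminescence.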
# IL1B secr inh – inhibitors of inflammasome signaling (IL-1 beta secretion); THP-1 LPS/ATP IL-1B secretion, AlphaLISA, 16 h; stronger effect = lower value; activity change, % at 57.5 µM; actives 4.7% (n = 360,000); in the data active = activity change below about -50%; inconclusive = mostly about -30% to -49%
#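 Secreted IL-1B measured by AlphaLISA bead assay after 16 h compound exposure of THP-1 cells; compounds (final up to 57.5 uM) added 1 h before LPS (250 ng/mL) and ATP (1.25 mM) stimulation; lower signal means less secretion.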
# 12-LOX inh – ALOX12 (human) lipoxygenase inhibition; P18054; purified 12hLO, xylenol orange hydroperoxide absorbance; Potency, µM (doses to about 108 µM), for inactives: at the highest dose activity change, negative = inhibition, hits mostly inhibitors; actives 1.1% (n = 580,000); note: potency is the fitted concentration of half-maximal effect
# Target sequence (P18054 whole entry, looked up): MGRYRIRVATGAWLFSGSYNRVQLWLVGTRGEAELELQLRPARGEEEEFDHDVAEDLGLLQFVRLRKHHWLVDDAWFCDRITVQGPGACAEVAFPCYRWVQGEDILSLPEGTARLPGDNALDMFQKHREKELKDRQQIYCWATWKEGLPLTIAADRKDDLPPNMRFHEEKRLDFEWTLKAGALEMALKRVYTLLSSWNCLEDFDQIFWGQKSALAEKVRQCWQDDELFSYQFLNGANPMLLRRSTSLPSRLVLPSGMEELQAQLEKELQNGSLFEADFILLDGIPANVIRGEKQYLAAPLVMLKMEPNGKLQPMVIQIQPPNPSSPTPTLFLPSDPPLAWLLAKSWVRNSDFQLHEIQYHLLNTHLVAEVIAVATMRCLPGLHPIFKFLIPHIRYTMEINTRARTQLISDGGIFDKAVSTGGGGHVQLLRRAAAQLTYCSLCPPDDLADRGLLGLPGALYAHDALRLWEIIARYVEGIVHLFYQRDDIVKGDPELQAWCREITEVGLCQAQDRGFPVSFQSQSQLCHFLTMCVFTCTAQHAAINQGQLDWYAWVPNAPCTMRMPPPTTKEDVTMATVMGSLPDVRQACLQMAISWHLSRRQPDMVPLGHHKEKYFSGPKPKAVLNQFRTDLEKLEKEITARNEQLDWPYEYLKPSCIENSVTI
#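 Purified human 12hLO (150 nM final) in 25 mM Hepes, 0.01% Triton X-100, pH 7.0 was preincubated 15 min at room temperature with compound. Then 40 uM arachidonic acid was added, 30 min. Hydroperoxide was read by Fe-XO absorbance ratio 573/405 nm.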
# Starred values were filed as active, the others as inactive; i = inactive; ? = inconclusive; . = no result given; [ ] = remark or other dose. Shown is part of a subset that was picked to be rich in hits. Unless noted, calls come from the whole dose curve; as a rule, active = well fitted curve in the direction sought with a large enough effect; inconclusive = small, poorly fitted or top-dose-only effect, or another doubt; inactive = no such curve, though single readings can be large; an effect the other way counts as inactive or inconclusive. Unless noted, % is set by controls: 0 for no effect and ±100 for the full control effect.
SMILES,HT1080NT lethal,HT1080 IDH1KD tx,TDP1 cell noCPT,DT40 TDP1 CPT,IL1B secr inh,12-LOX inh
Cc1c(NC(=O)C(C)OC(=O)c2ccc(F)cc2)c(=O)n(-c2ccccc2)n1C (configuration not stated),.,.,.,.,.,5%
CN(CC(=O)Nc1cccc(F)c1)C(=O)c1cc(-c2ccccc2)nc2ccccc12,-9%,-12%,?,?,-24,-30%
CCCn1c(=O)c(C(=O)NNS(=O)(=O)c2ccc(C)cc2)c(O)c2ccccc21,?,33µM*,?,?,14,-3%
Cc1cc(C(=O)Nc2ccc([C@H]3OCC(=O)N(Cc4nccn4C)[C@@H]3CO)cc2)n(C)n1,.,.,.,.,.,20%
N/C(=C\C(=O)c1ccccc1)C(F)(F)F,.,.,.,.,.,-16%
COc1ccc(NC(=O)C2(C)CCN2C(=O)c2ccc(C(C)(C)C)cc2)cc1OC (configuration not stated),2%,?,10µM*,13µM*,7,-2%
CNC(=O)c1ccc(Cn2cc(-c3nccn3C)nn2)o1,.,.,.,.,.,21%
O=S(=O)(c1ccccc1)N1CCCC(Cc2noc(-c3cccnc3)n2)C1 (configuration not stated),.,.,.,.,.,2%
Brc1ccc(Nc2nc(-c3cccnc3)cs2)cc1,-18%,-26%,-17%,7%,51,?
O=C(NCCN1CCC(n2c(=O)[nH]c3ccccc32)CC1)c1ccc(F)c(C(F)(F)F)c1,?,?,26µM*,?,?,?
CCCCn1nc(NC(=O)c2cccs2)c2cc3ccccc3nc21,?,?,18µM*,21µM*,-94*,-25%
Cc1cc(N2CCC(C)CC2)nc(NCc2ccccc2)n1,-1%,0%,16µM*,?,-90*,?
O=[N+]([O-])c1ccc(/C=N/Nc2nc(N3CCCCC3)nc(N3CCCCC3)n2)o1,-9%,2%,18µM*,?,-26,-16%
Cc1ccc(S(=O)(=O)Nc2cccc(C(=O)NCC3CCCO3)c2)cc1F (configuration not stated),1%,-26%,?,?,14,35%
O=C(C[C@H]1NC(=O)c2ccccc2NC1=O)NCCc1ccc(O)cc1,.,.,.,.,.,26%
CC(=O)Nc1c(-c2ccc(C)cc2)c(C)nn1-c1ccc(C(=O)NCc2cccnc2)cc1,.,.,.,.,.,-1%
CCOc1ccc(-n2c(SCC(=O)Nc3cc(C)on3)nnc2-c2c[nH]c3ccccc23)cc1,-8%,1%,-24%,-13%,25,-5%
CCOC(=O)C1=CC[C@@H](c2cccc(C)c2)N(S(=O)(=O)c2ccc(C)cc2)[C@H]1C(=O)OCC,-12%,-18%,16µM*,15µM*,0,5%
CCc1cc2c(CSc3nnnn3-c3ccccc3)cc(=O)oc2cc1O,.,.,.,.,.,-12%
C=CCn1c(SCC(=O)NCC)nnc1-c1cc2c(s1)CCC(CC)C2 (configuration not stated),1%,-12%,16µM*,23µM*,-12,-6%
CC(C)(CNC(=S)NCCc1ccccc1)CNC(=S)NCCc1ccccc1,?,?,29µM*,8.2µM*,-70*,20µM*
O=C1CCCc2cc(S(=O)(=O)N3CCC(C(=O)N4CCOCC4)CC3)ccc2N1,.,.,.,.,.,8%
C=CCSc1nnc(NC(=O)CSc2nc3ccccc3o2)s1,1%,10%,?,23µM*,0,4%
CCOC(=O)C1CCCN(C(=O)Cn2ncc3c4ccccc4n(Cc4ccc(F)cc4)c3c2=O)C1 (configuration not stated),.,.,15µM*,23µM*,.,-3%
COc1ccc(-c2[nH]c3ccccc3c2SCCNC(=O)c2ccc(S(=O)(=O)N(C)C)cc2)cc1,.,.,2.6µM*,3.3µM*,.,-18%
SMILES,HT1080NT lethal,HT1080 IDH1KD tx,TDP1 cell noCPT,DT40 TDP1 CPT,IL1B secr inh,12-LOX inh
Cc1ccc2oc(=O)cc(C)c2c1,.,.,.,.,.,5%
Cc1cc(C)cc(C(O)c2ncc(-c3ccc(C(F)(F)F)cc3)[nH]2)c1 (configuration not stated),?,?,16µM*,?,107,-3%
COc1ccc(S(=O)(=O)N2CCc3ccccc32)cc1C(=O)N1CCN(c2ncccn2)CC1,.,.,.,.,.,40µM*
CCN1CCN(C(=O)CCn2ccc(=O)[nH]c2=O)C(C)C1=O (configuration not stated),.,.,.,.,.,38%
Cc1cc(C)c(C)c(S(=O)(=O)N2CCC(C(=O)NCCCN3CCCC3=O)CC2)c1C,-1%[9.24 µM],0%,?,?,-13,3%
CC(SC1=NCCS1)C(=O)Nc1nnc(-c2ccc(Cl)cc2)s1 (configuration not stated),11%,9%,21µM*,15µM*,?,3%[57.4 µM]
Cc1ccc(-c2c(C#N)c(N)nc3c2CCCCC3)o1,2%,2%,-15%,?,16,?
CCOC(=O)c1ccc(NC(=O)C(=O)NCC2(c3ccc(OC)cc3)CCOCC2)cc1,-1%,0%,15µM*,?,-24,0%
O=C(NCc1cccs1)c1cc2ccccc2oc1=O,.,.,.,.,.,-28%
Oc1cc(-c2cccs2)cc2c1OCCN(Cc1cn[nH]c1-c1ccc(Cl)cc1)C2,.,.,?,18µM*,.,-4%
Cc1cccc(OCC(=O)N(C)C2CCc3nn(CC4CC4)c(=O)n3CC2)c1 (configuration not stated),.,.,.,.,.,59%
O=C1COc2ccc(-c3csc(NCC4CCCO4)n3)cc2N1 (configuration not stated),-1%,-4%,-24%,?,-22,45µM*
O=C(NCc1ccccn1)c1ccc(-c2ccccc2)cc1,8%,-10%,-1%,13%,?,30%
O=C(NC[C@H]1OC[C@@H](NC2CCC2)[C@@H]1O)C1CC1,.,.,.,.,.,40%[176 µM]
CN(c1ccccc1)c1cc(=O)c2ccnc(N3CCOCC3)c2o1,.,.,.,.,.,17%[176 µM]
Cc1noc(C)c1COC(=O)CCc1nc2ccccc2s1,24%,16%,-10%,-14%,-1,0%
COc1ccc(-n2c(SCCC#N)nnc2-c2cc(Cl)ccc2OC)cc1Cl,?,29µM*,16µM*,?,30,-21%
